Screening data as filed in PubChem BioAssay.
Only some compounds are listed: those with a hit (about 3.8% of all), similar ones and a draw of the others.
PrP 5UTR inh: inhibition of PrP 5' UTR reporter expression; cell-based PrP 5' UTR mRNA reporter, plate reader; inhibition, % (test concentration not listed); hit rate 0.35% among 340,000; AID 488862, 2010; in the data active means inhibition above about 52%; further: 0 = median of the neutral control wells
PrPC TRFRET: inhibitors of human cell surface prion protein PrPC, primary screen, cell-based, TR-FRET | Major prion protein (Homo sapiens), P04156 | TR-FRET read-out | inhibition, % at 13.8 µM | hit rate 0.43% among 370,000 | AID 720596, 2013; in the data active means inhibition above about 24%; further: 0% = median of the test wells and 100% = reference compound wells
Mtb hypoxia inh: PubChem AID 1159583 | M. tuberculosis hypoxia-regulated fluorescent reporter, fluorescence | fluorescence inhibition, % (concentration not given with the values) | hit rate 0.1% among 300,000; in the data active means fluorescence inhibition mostly above about 23%, no sharp cut-off; inactive means mostly below about 17%
GDH-TPI inh: GDH-TPI coupling enzyme inhibitors, primary screen, artefact control for M. tuberculosis FBA inhibitor project, biochemical, absorbance, full deck; inhibition, % at 4.8 µM; GDH-TPI coupled enzyme counterscreen, NADH absorbance; hit rate 1.2% among 360,000; in the data active means inhibition above about 30%;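 further: 0% = DMSO wells and 100% = wells lacking the enzyme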
Yp Topo-I inh: Yersinia pestis topoisomerase I inhibitors, primary screen, biochemical, cleavage product accumulation, plate reader, single point | activity, % at 10 µM | AID 504884, 2011 | Y. pestis Topo-I cleavage product accumulation | DNA topoisomerase I (Yersinia pestis CO92) | hit rate 0.064% among 360,000; in the data active means activity above about 50%, passing the limit was not always enough
FBA Mtb inh: Mtb FBA enzyme inhibitors, primary screen, biochemical, fluorescence, strain H37Rv; AID 588726, 2011; inhibition, % at 1 µM; Fructose-bisphosphate aldolase (Mycobacterium tuberculosis (strain ATCC 25618 / H37Rv)), …; hit rate 2.3% among 360,000; purified M. tuberculosis FBA, fluorescence read-out; in the data active means inhibition above about 27%;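 further: 0% = vehicle and 100% = reference inhibitor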
Target sequence (P9WQA3 whole entry, looked up): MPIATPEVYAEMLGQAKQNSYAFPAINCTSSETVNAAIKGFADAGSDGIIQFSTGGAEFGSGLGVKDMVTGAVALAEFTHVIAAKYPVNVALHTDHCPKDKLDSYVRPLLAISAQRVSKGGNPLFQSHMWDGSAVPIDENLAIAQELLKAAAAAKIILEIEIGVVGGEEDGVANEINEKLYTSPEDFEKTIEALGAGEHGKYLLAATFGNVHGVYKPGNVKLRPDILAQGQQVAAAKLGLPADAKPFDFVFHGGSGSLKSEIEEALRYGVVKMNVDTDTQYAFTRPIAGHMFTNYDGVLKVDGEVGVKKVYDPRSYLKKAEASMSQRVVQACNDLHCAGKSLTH
The depositor's hits bear a star; . = not tested or not shown; + = active, no number.

SMILES	PrP 5UTR inh	PrPC TRFRET	Mtb hypoxia inh	GDH-TPI inh	Yp Topo-I inh	FBA Mtb inh
CC(=O)CSc1nc2cc3c(cc2cc1C#N)OCCO3	-16.9	-8.7	-0.7	32.9*	1.7	3.4
CCc1nnc(NS(=O)(=O)c2ccc(Nc3ccc([N+](=O)[O-])c4nonc34)cc2)s1	-7.8	-53.7	39.2*	7.1	-6.9	-29.4
CCC(C)NC(=O)c1c(N)n(CC2CCCO2)c2nc3ccccc3nc12 (stereo not drawn)	-17.8	-3.0	3.0	1.3	20.9	87.1*
CCc1cc2c(=O)c(-c3nc4ccccc4[nH]3)coc2c(CN2CCCCC2C)c1O (stereo not drawn)	-7.1	0.4	8.5	19.8	8.0	-4.3
COc1ccc(/C=N/N(C)c2cc(=O)n(C)c(=O)[nH]2)cc1OC	-7.7	1.2	.	45.7*	4.7	-1.9
COC(=O)c1ccc(Oc2nc(N3CCCCC3)nc(N3CCOCC3)n2)cc1	-21.4	-6.2	4.4	-5.0	30.9	-1.3
COc1ccc(-c2nc3ccc(C)cn3c2Cc2ccccc2)cc1OC	.	4.0	.	.	.	89.9*
CCOC1OC(C(=O)N2CCN(Cc3ccccc3)CC2)=CC(c2cn(C(C)=O)c3ccccc23)C1CCCO (stereo not drawn)	.	.	1.6	.	.	.
CCCCCC(=O)C(=O)c1ccc(O)cc1O	5.1	5.8	12.9	46.4*	-3.6	10.2
CCCC1=[N+](CC(=O)c2ccccc2)CCn2c(C)ccc21	-10.6	-5.6	16.8	35.2*	-5.1	-3.7
CCOC(=O)c1sc(C)c2c(=O)n(CC)nnc12	5.3	-46.5	-1.4	32.3*	-3.8	4.1
COc1ccc(C(C)=NNS(=O)(=O)c2cc(C)ccc2C)c(OC)c1	.	.	11.5	.	.	.
O=C1C=C(c2ccc3[nH]ccc3c2)CC(c2ccc(F)cc2)C1 (stereo not drawn)	.	.	-3.1	.	.	.
Cc1ccc(-c2cc(C(=O)N3CCOCC3)c3ccccc3n2)cc1	-31.9	-5.6	.	5.9	-1.4	16.2
CCOc1ccc(C(=O)NN=Cc2ccc(SC)cc2)cc1	.	.	13.1	.	.	.
CC1CN(C(C)CO)C(=O)c2cccc(NS(=O)(=O)c3ccccc3)c2OC1CN(C)Cc1ccc(-c2ccccc2)cc1 (stereo not drawn)	.	.	11.0	.	.	.
CCN1CC2C3C(=O)N(Cc4ccccc4)C(=O)C3[C@](C)(C1=O)N2C(=O)c1ccc(C(C)(C)C)cc1 (stereo partly drawn)	.	.	16.0	.	.	.
COc1cccc(-c2c(C(=O)NN=Cc3ccoc3)nnn2-c2nonc2N)c1	.	.	3.4	.	.	.
Cc1ccc(/C=C2\SC(N3CCCCC3)=NC2=O)cc1	-69.8	-15.2	23.3	31.6*	1.5	1.8
CCN(CC)c1ccc(C=NNC(=O)c2ccco2)cc1	.	.	3.3	.	.	.
COc1cccc(C(=O)Oc2ccccc2/C=C\C(=O)c2cc3ccccc3o2)c1	-41.3	-11.0	-2.6	31.1*	1.3	-0.7
CC(C)(C)c1ccc(C(=O)NCC(=O)NN=Cc2ccccc2OCC(=O)O)cc1	.	.	2.0	.	.	.
O=[N+]([O-])c1cc(-c2ccc(C=Nn3cnnc3)o2)ccc1Cl	.	.	0.2	.	.	.
COc1ccc(C=Nn2c(C)nnc2C)c(OC)c1OC	.	.	10.3	.	.	.
COC(=O)C1=C(c2ccc(F)cc2F)CC2CCC1N2C(=O)NCCOc1ccccc1 (stereo not drawn)	.	.	4.3	.	.	.
SMILES	PrP 5UTR inh	PrPC TRFRET	Mtb hypoxia inh	GDH-TPI inh	Yp Topo-I inh	FBA Mtb inh
COCCNC(=O)Cn1cc(/C=C(\C#N)C(=O)NC2CC2)c2ccccc21	0.8	-0.3	3.9	17.9	-10.5	0.8
Cc1nc2ccccn2c1C(=O)NN=Cc1ccc(CNC(=O)C(=O)Nc2ccccc2)o1	.	.	10.2	.	.	.
O=[N+]([O-])c1ccc(-c2nc(Cl)c3c(n2)CCCC3)o1	.	-43.4	.	32.4*	-3.0	-1.8
C=CC(=O)N1C/C(=C/c2ccccc2)C(=O)/C(=C\c2ccccc2)C1	-7.6	1.4	.	31.6*	29.4	1.4
OC[C@@H]1[C@@H](c2ccccc2)C(c2ccc(F)cc2)=NN1c1ccccc1	-15.1	.	-2.9	4.5	-8.6	45.9*
Nc1nc2ccccc2n1/N=C/c1ccc2c(c1)OCO2	.	0.1	.	49.0*	-1.6	1.0
CCOc1cc(C=NNC(=O)C(C)Sc2ccccn2)ccc1O (stereo not drawn)	.	.	9.3	.	.	.
Cc1no[n+]([O-])c1COc1ccc(/C=C2\NC(=S)NC2=O)cc1	-17.2	-1.9	.	39.2*	1.0	2.7
S=c1[nH]nc(COc2ccccc2)n1N=Cc1ccc(Br)cc1	.	.	7.1	.	.	.
CCOC(=O)/C(C#N)=C1\C=CN(C)C(C)=N1	-26.6	1.5	4.8	41.7*	1.5	-0.3
CC(=Cc1cccs1)C(=O)c1ccccc1	.	7.0	.	32.4*	12.4	-0.8
O=[N+]([O-])c1ccccc1C=NNC1=NS(=O)(=O)c2ccccc21	.	.	-7.1	.	.	.
Cc1ccc(S(=O)(=O)N=C(Nc2cc(C)on2)c2ccc(Cl)cc2)cc1	.	.	5.5	.	.	.
COc1cccc(/C=C2\SC(=S)N(CCCC(=O)N3CCCC3)C2=O)c1	-7.2	-0.4	17.2	23.2	23.2	-0.2
CC(=NNc1ccc(C#N)cc1[N+](=O)[O-])c1ccc(O)cc1	.	.	11.3	.	.	.
Nc1ccc(-c2nc3ccccc3s2)cn1	-82.3	-1.9	-2.2	23.3	2.3	+
COc1ccc(C2C3C(=O)N(C(C)(C)C)C(=O)C3[C@]3(CC(C)C)C(=O)N(c4ccc(C(F)(F)F)cc4)C(=O)N23)cc1 (stereo partly drawn)	.	.	-6.7	.	.	.
Cc1[nH]c(=O)[nH]c(=O)c1C=NNC(=O)C(C)NC(=O)OC(C)(C)C (stereo not drawn)	.	.	10.9	.	.	.
COc1cc(NC(=O)c2cc(=O)[nH]c3ccc(S(=O)(=O)N4CCOCC4)cc23)cc(OC)c1	-12.0	6.7	-9.8	6.9	-12.7	3.1
COC(=O)[C@@]12CCCN1C(c1ccc(-c3cccc(Cl)c3)c(OC)c1)C1C(=O)N(C)C(=O)C12 (stereo partly drawn)	.	.	14.4	.	.	.
Cc1ccc(-c2c(C(=O)N/N=C/c3c[nH]c4ccccc34)nnn2-c2nonc2N)cc1	1.0	-4.2	.	47.0*	-4.2	4.4
